# ChEMBL document CHEMBL1157539, “Thousands of chemical starting points for antimalarial lead identification” (Nature, 2010)
# Tests used:
# Format in all cases: functional
# Plasmodium falciparum [1] = experiment: GSK_TCMDC: Inhibition of Plasmodium falciparum 3D7 in whole red blood cells, using parasite LDH activity as an index of growth. Test compounds present at 2uM
# Plasmodium falciparum [2] = experiment: GSK_TCMDC: Inhibition of Plasmodium falciparum Dd2 in whole red blood cells, using parasite LDH activity as an index of growth. Test compounds present at 2uM
# HepG2 = experiment: GSK_TCMDC: Percent inhibition of human HepG2 cell line. Test compounds present at 10uM.
compound,measurement,setting,value
C[C@@H](CC1CCCCC1)OC(=O)N[C@H]1CCN(C#N)C1,Inhibition,Plasmodium falciparum [1],95%
same,Inhibition,Plasmodium falciparum [2],83%
same,Inhibition,HepG2,7%
NC(=O)c1cccc(C(=O)Nc2cccc(-c3cccc(-c4nc5cc(C(F)(F)F)ccc5[nH]4)c3)c2)c1,Inhibition,Plasmodium falciparum [1],100%
same,Inhibition,Plasmodium falciparum [2],85%
same,Inhibition,HepG2,71%
COc1cccc2cc(C(=O)N[C@@H](CC(C)C)C(=O)N[C@H](/C=N/NC(=O)OC(C)(C)C)CC(=O)OC(C)(C)C)oc12,Inhibition,Plasmodium falciparum [1],85%
same,Inhibition,Plasmodium falciparum [2],57%
same,Inhibition,HepG2,4%
Cc1cc(C(F)(F)F)cc(-n2ncc(-c3ccc(C(=O)NCCNCc4ccccc4)cc3)c2N)n1.O=C(O)C(F)(F)F,Inhibition,Plasmodium falciparum [1],91%
same,Inhibition,Plasmodium falciparum [2],9%
same,Inhibition,HepG2,98%
CCCCCCN1CCC(NCc2ccc(Cl)cc2)CC1.O=C(O)C(F)(F)F,Inhibition,Plasmodium falciparum [1],98%
same,Inhibition,Plasmodium falciparum [2],9%
same,Inhibition,HepG2,19%
CC(C)(C)c1ccc(OC(=O)c2ccc(NC(=O)N[C@@H](Cc3ccc(O)cc3)C(=O)NC3CCN(Cc4ccc(O)cc4)C3)cc2)cc1.O=C(O)C(F)(F)F (stereo partly drawn),Inhibition,Plasmodium falciparum [1],92%
same,Inhibition,Plasmodium falciparum [2],67%
same,Inhibition,HepG2,0%
Cc1nc(-c2ccc(-c3ccc(NC(=O)c4coc5ccc(N6CC(C)NC(C)C6)cc45)cc3)c(C)c2)no1.Cl (stereo not drawn),Inhibition,Plasmodium falciparum [1],100%
same,Inhibition,Plasmodium falciparum [2],88%
same,Inhibition,HepG2,1%
NCCCCNc1cc(-c2ccnc(Nc3cccc(Cl)c3)n2)ccn1,Inhibition,Plasmodium falciparum [1],94%
same,Inhibition,Plasmodium falciparum [2],91%
same,Inhibition,HepG2,46%
O=C(NC1CCN(Cc2ccc3c(c2)OCCO3)CC1)c1ccc(-c2cccc(C(F)(F)F)c2)s1.O=C(O)C(F)(F)F,Inhibition,Plasmodium falciparum [1],100%
same,Inhibition,Plasmodium falciparum [2],35%
same,Inhibition,HepG2,99%
O=C(NCCc1ccccc1F)c1ccc(N2CCN(c3ccncc3)CC2)cn1.O=C(O)C(F)(F)F,Inhibition,Plasmodium falciparum [1],93%
same,Inhibition,Plasmodium falciparum [2],18%
same,Inhibition,HepG2,8%
Cc1[nH]c(C)c(-c2ccc(CCc3cccc(C(F)(F)F)c3)nc2)c(=O)c1Cl,Inhibition,Plasmodium falciparum [1],99%
same,Inhibition,Plasmodium falciparum [2],97%
same,Inhibition,HepG2,28%
COc1ccc(O)c(Cc2cnc3nc(N)[nH]c(=O)c3c2C)c1.CS(=O)(=O)O,Inhibition,Plasmodium falciparum [1],96%
same,Inhibition,Plasmodium falciparum [2],6%
same,Inhibition,HepG2,30%
CC(C)CNCc1cccc(-c2cccc(CN(CCN(C)C)C(=O)NCCc3ccccc3)c2)c1.O=C(O)C(F)(F)F,Inhibition,Plasmodium falciparum [1],99%
same,Inhibition,Plasmodium falciparum [2],83%
same,Inhibition,HepG2,84%
CCN(CCC1(c2ccc(Cl)c(Cl)c2)CN(C(=O)c2cc(OC)c(OC)c(OC)c2)CCO1)C1CC2c3ccccc3CC21 (stereo not drawn),Inhibition,Plasmodium falciparum [1],80%
same,Inhibition,Plasmodium falciparum [2],65%
same,Inhibition,HepG2,26%
Cc1cc(CN2CC[C@H](NC(=O)c3ccc(Cl)c(Cl)c3)C2)ccc1OCCCN(C)C.O=C(O)C(F)(F)F,Inhibition,Plasmodium falciparum [1],99%
same,Inhibition,Plasmodium falciparum [2],35%
same,Inhibition,HepG2,41%
CS(=O)(=O)c1ccc(-c2cncc(Nc3cccc([N+](=O)[O-])c3)c2)cc1,Inhibition,Plasmodium falciparum [1],97%
same,Inhibition,Plasmodium falciparum [2],70%
same,Inhibition,HepG2,6%
Cc1cnc(CNCc2ccc(S(=O)(=O)Nc3ccc(Oc4cccc(Cl)c4)cc3)cc2)cn1.O=C(O)C(F)(F)F,Inhibition,Plasmodium falciparum [1],97%
same,Inhibition,Plasmodium falciparum [2],0%
same,Inhibition,HepG2,4%
CC(C)CNCc1ccc(-c2ccccc2CNC2CCN(Cc3ccccc3)CC2)cc1.O=C(O)C(F)(F)F,Inhibition,Plasmodium falciparum [1],100%
same,Inhibition,Plasmodium falciparum [2],41%
same,Inhibition,HepG2,28%
COc1ccc2nccc(NC(=O)N3CCC(NCCOc4cc(F)cc(F)c4)CC3)c2n1.O=C(O)C(=O)O,Inhibition,Plasmodium falciparum [1],86%
same,Inhibition,Plasmodium falciparum [2],38%
same,Inhibition,HepG2,14%
COc1ccc(-c2cn3c(C(=O)Nc4ccccc4Cl)c(-c4ccccc4)c4c3n2CCCC4)cc1,Inhibition,Plasmodium falciparum [1],100%
same,Inhibition,Plasmodium falciparum [2],1%
same,Inhibition,HepG2,7%
COc1cc2nc(NCCc3ccccc3)nc(NCCc3ccccc3)c2cc1OC,Inhibition,Plasmodium falciparum [1],100%
same,Inhibition,Plasmodium falciparum [2],100%
same,Inhibition,HepG2,99%
O=C(/C=C/c1ccc(Cl)c(Cl)c1)NCCCCCN1CCCN(C(=O)Nc2ccc(Cl)c(C(F)(F)F)c2)CC1,Inhibition,Plasmodium falciparum [1],100%
same,Inhibition,Plasmodium falciparum [2],16%
same,Inhibition,HepG2,35%
Clc1ccc(CNc2ccnc(NCc3cccnc3N3CCCC3)n2)c(Cl)c1,Inhibition,Plasmodium falciparum [1],85%
same,Inhibition,Plasmodium falciparum [2],53%
same,Inhibition,HepG2,37%
Clc1ccc(-c2nc3cc(-c4ccc5nc(-c6ccc(Cl)cc6)[nH]c5c4)ccc3[nH]2)cc1,Inhibition,Plasmodium falciparum [1],100%
same,Inhibition,Plasmodium falciparum [2],99%
same,Inhibition,HepG2,59%
O=C(NC1CCN(Cc2ccccc2)CC1)c1cc(-c2ccncc2)c(-c2ccc(Cl)c(O)c2)o1.O=C(O)C(F)(F)F,Inhibition,Plasmodium falciparum [1],100%
same,Inhibition,Plasmodium falciparum [2],86%
same,Inhibition,HepG2,9%
COc1ccc(-c2ccc(CNCc3ccccc3)cc2)cc1S(=O)(=O)NCCN1CCCC1.O=C(O)C(F)(F)F,Inhibition,Plasmodium falciparum [1],100%
same,Inhibition,Plasmodium falciparum [2],76%
same,Inhibition,HepG2,36%
